Measurements: PubChem BioAssay AID1159580 (chemical genetic matrix, 2015)
The campaign covered roughly 5,500 compounds. About 2,000 (36%) were called active. Another 18% or so got no clear call; they are omitted. Cut-off read from the data, not from the text of the source: active = normalized growth mostly below about 0.91 (no sharp cut-off); inconclusive = no clear call, values can overlap the other calls; inactive = mostly above about 0.92. The list shows a part of the results.

Experiment: chemical genetic growth profiling, strain panel (AID 1159580);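 note: tested at 20 µM; growth read once vehicle control cultures reached saturation at 30 °C; 1 = growth at the plate median or of vehicle wells; lower values mean less growth of the strain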
Conditions: growth OD

Measured: normalized growth

CC(=O)NC1SCCC1=O (stereo not drawn)
inactive: S. cerevisiae deletion strains, locus YAL021C, strain ccr4, stronger effect = lower value 1.01 | S. cerevisiae deletion strains, locus YAL026C, strain drs2, stronger effect = lower value 0.983 | S. cerevisiae deletion strains, locus YAL030W, strain snc1, stronger effect = lower value 0.975 | S. cerevisiae deletion strains, locus YBL061C, strain skt5, stronger effect = lower value 0.985 | S. cerevisiae deletion strains, locus YBR009C, strain hhf1, stronger effect = lower value 0.971 | S. cerevisiae deletion strains, locus YBR021W, strain FUR4, stronger effect = lower value 1.02 | S. cerevisiae deletion strains, locus YBR023C, strain chs3, stronger effect = lower value 0.977 | S. cerevisiae deletion strains, locus YBR171W, strain sec66, stronger effect = lower value 0.998 | S. cerevisiae deletion strains, locus YBR229C, strain ROT2, stronger effect = lower value 1.01 | S. cerevisiae deletion strains, locus YBR231C, strain swc5, stronger effect = lower value 0.996 | S. cerevisiae deletion strains, locus YBR279W, strain paf1, stronger effect = lower value 0.99 | S. cerevisiae deletion strains, locus YCL011C, strain gbp2, stronger effect = lower value 0.974 | S. cerevisiae deletion strains, locus YCL016C, strain dcc1, stronger effect = lower value 0.99 | S. cerevisiae deletion strains, locus YCL029C, strain bik1, stronger effect = lower value 1.02 | S. cerevisiae deletion strains, locus YCL061C, strain MRC1, stronger effect = lower value 1 | S. cerevisiae deletion strains, locus YCL069W, strain vba3, stronger effect = lower value 0.981 | S. cerevisiae deletion strains, locus YCR088W, strain abp1, stronger effect = lower value 0.984 | S. cerevisiae deletion strains, locus YDL005C, strain med2, stronger effect = lower value 1.01 | S. cerevisiae deletion strains, locus YDL035C, strain GPR1, stronger effect = lower value 1.03 | S. cerevisiae deletion strains, locus YDL040C, strain nat1, stronger effect = lower value 0.992 | S. cerevisiae deletion strains, locus YDL074C, strain BRE1, stronger effect = lower value 0.994 | S. cerevisiae deletion strains, locus YDL101C, strain DUN1, stronger effect = lower value 1.01 | S. cerevisiae deletion strains, locus YDL134C, strain PPH21, stronger effect = lower value 1.03 | S. cerevisiae deletion strains, locus YDL185W, strain tfp1, stronger effect = lower value 1.01 | S. cerevisiae deletion strains, locus YDL192W, strain arf1, stronger effect = lower value 1.01 | S. cerevisiae deletion strains, locus YDR001C, strain nth1, stronger effect = lower value 0.986 | S. cerevisiae deletion strains, locus YDR069C, strain doa4, stronger effect = lower value 0.977 | S. cerevisiae deletion strains, locus YDR101C, strain arx1, stronger effect = lower value 0.982 | S. cerevisiae deletion strains, locus YDR137W, strain rgp1, stronger effect = lower value 1.01 | S. cerevisiae deletion strains, locus YDR159W, strain sac3, stronger effect = lower value 0.945 | S. cerevisiae deletion strains, locus YDR162C, strain NBP2, stronger effect = lower value 1.02 | S. cerevisiae deletion strains, locus YDR195W, strain ref2 0.97 | S. cerevisiae deletion strains, locus YDR297W, strain sur2, stronger effect = lower value 0.985 | S. cerevisiae deletion strains, locus YDR318W, strain mcm21, stronger effect = lower value 1.02 | S. cerevisiae deletion strains, locus YDR334W, strain swr1, stronger effect = lower value 0.982 | S. cerevisiae deletion strains, locus YDR335W, strain msn5, stronger effect = lower value 0.99 | S. cerevisiae deletion strains, locus YDR388W, stronger effect = lower value 1.02 | S. cerevisiae deletion strains, locus YDR392W, strain spt3, stronger effect = lower value 0.889 | S. cerevisiae deletion strains, locus YDR502C, strain sam2, stronger effect = lower value 0.999 | S. cerevisiae deletion strains, locus YEL003W, strain gim4, stronger effect = lower value 0.976 | S. cerevisiae deletion strains, locus YEL037C, strain rad23, stronger effect = lower value 0.975 | S. cerevisiae deletion strains, locus YEL061C, strain CIN8 (second series), stronger effect = lower value 0.981 | S. cerevisiae deletion strains, locus YEL061C, strain CIN8, stronger effect = lower value 1 | S. cerevisiae deletion strains, locus YER015W, strain faa2, stronger effect = lower value 1.01 | S. cerevisiae deletion strains, locus YER016W, strain bim1, stronger effect = lower value 0.982 | S. cerevisiae deletion strains, locus YER110C, stronger effect = lower value 1.02 | S. cerevisiae deletion strains, locus YER111C, strain swi4, stronger effect = lower value 0.977 | S. cerevisiae deletion strains, locus YER155C, strain BEM2 (second series), stronger effect = lower value 0.958 | S. cerevisiae deletion strains, locus YER155C, strain BEM2, stronger effect = lower value 1.01 | S. cerevisiae deletion strains, locus YER167W, strain BCK2, stronger effect = lower value 1.02 | S. cerevisiae deletion strains, locus YFR010W, strain ubp6, stronger effect = lower value 0.983 | S. cerevisiae deletion strains, locus YGL078C, strain dbp3, stronger effect = lower value 1 | S. cerevisiae deletion strains, locus YGL086W, strain mad1, stronger effect = lower value 0.999 | S. cerevisiae deletion strains, locus YGL167C, strain pmr1, stronger effect = lower value 0.977 | S. cerevisiae deletion strains, locus YGL173C, strain kem1, stronger effect = lower value 0.974 | S. cerevisiae deletion strains, locus YGL227W, strain vid30, stronger effect = lower value 0.986 | S. cerevisiae deletion strains, locus YGL240W, strain doc1, stronger effect = lower value 0.988 | S. cerevisiae deletion strains, locus YGL248W, strain PDE1, stronger effect = lower value 0.999 | S. cerevisiae deletion strains, locus YGL253W, strain hxk2, stronger effect = lower value 0.989 | S. cerevisiae deletion strains, locus YGR135W, strain pre9, stronger effect = lower value 1.05 | S. cerevisiae deletion strains, locus YGR252W, strain gcn5, stronger effect = lower value 1 | S. cerevisiae deletion strains, locus YHR013C, strain ard1, stronger effect = lower value 0.943 | S. cerevisiae deletion strains, locus YHR027C, strain rpn1, stronger effect = lower value 1 | S. cerevisiae deletion strains, locus YHR030C, strain SLT2, stronger effect = lower value 1 | S. cerevisiae deletion strains, locus YHR079C, strain IRE1 (second series), stronger effect = lower value 1 | S. cerevisiae deletion strains, locus YHR094C, strain hxt1, stronger effect = lower value 1.02 | S. cerevisiae deletion strains, locus YHR129C, strain ARP1, stronger effect = lower value 1.01 | S. cerevisiae deletion strains, locus YHR142W, strain chs7, stronger effect = lower value 1.02 | S. cerevisiae deletion strains, locus YHR200W, strain rpn10, stronger effect = lower value 1.02 | S. cerevisiae deletion strains, locus YIL066C, strain RNR3, stronger effect = lower value 0.998 | S. cerevisiae deletion strains, locus YIL073C, strain SPO22, stronger effect = lower value 1.04 | S. cerevisiae deletion strains, locus YIL125W, strain kgd1, stronger effect = lower value 1.01 | S. cerevisiae deletion strains, locus YIR030C, strain dcg1, stronger effect = lower value 1.01 | S. cerevisiae deletion strains, locus YJL092W, strain hpr5, stronger effect = lower value 0.995 | S. cerevisiae deletion strains, locus YJL095W, strain BCK1 (second series), stronger effect = lower value 1 | S. cerevisiae deletion strains, locus YJL095W, strain BCK1, stronger effect = lower value 0.994 | S. cerevisiae deletion strains, locus YJL115W, strain asf1, stronger effect = lower value 0.979 | S. cerevisiae deletion strains, locus YJL129C, strain trk1, stronger effect = lower value 1 | S. cerevisiae deletion strains, locus YJL134W, strain LCB3, stronger effect = lower value 1.01 | S. cerevisiae deletion strains, locus YJL154C, strain vps35, stronger effect = lower value 0.975 | S. cerevisiae deletion strains, locus YJL164C, strain tpk1, stronger effect = lower value 1.01 | S. cerevisiae deletion strains, locus YJL166W, strain qcr8, stronger effect = lower value 0.995 | S. cerevisiae deletion strains, locus YJL168C, strain set2, stronger effect = lower value 1.02 | S. cerevisiae deletion strains, locus YJL187C, strain SWE1 (second series), stronger effect = lower value 0.989 | S. cerevisiae deletion strains, locus YJL187C, strain SWE1, stronger effect = lower value 0.992 | S. cerevisiae deletion strains, locus YJR043C, strain POL32, stronger effect = lower value 1 | S. cerevisiae deletion strains, locus YKL009W, strain mrt4, stronger effect = lower value 0.999 | S. cerevisiae deletion strains, locus YKL068W, stronger effect = lower value 1 | S. cerevisiae deletion strains, locus YKL085W, strain MDH1 (second series), stronger effect = lower value 1.01 | S. cerevisiae deletion strains, locus YKL085W, strain MDH1, stronger effect = lower value 1.01 | S. cerevisiae deletion strains, locus YKL160W, strain elf1, stronger effect = lower value 1.04 | S. cerevisiae deletion strains, locus YKL190W, strain CNB1, stronger effect = lower value 0.998 | S. cerevisiae deletion strains, locus YKR001C, strain vps1, stronger effect = lower value 1.01 | S. cerevisiae deletion strains, locus YKR026C, strain gcn3, stronger effect = lower value 0.977 | S. cerevisiae deletion strains, locus YKR091W, strain srl3, stronger effect = lower value 0.99 | S. cerevisiae deletion strains, locus YLL001W, strain dnm1, stronger effect = lower value 1.02 | S. cerevisiae deletion strains, locus YLL026W, stronger effect = lower value 1 | S. cerevisiae deletion strains, locus YLL041C, strain sdh2, stronger effect = lower value 0.997 | S. cerevisiae deletion strains, locus YLR027C, strain aat2, stronger effect = lower value 1 | S. cerevisiae deletion strains, locus YLR039C, strain RIC1, stronger effect = lower value 1.01 | S. cerevisiae deletion strains, locus YLR058C, strain SHM2, stronger effect = lower value 1.01 | S. cerevisiae deletion strains, locus YLR102C, strain apc9, stronger effect = lower value 1.01 | S. cerevisiae deletion strains, locus YLR221C, strain rsa3, stronger effect = lower value 1.01 | S. cerevisiae deletion strains, locus YLR258W, strain gsy2, stronger effect = lower value 0.985 | S. cerevisiae deletion strains, locus YLR262C, strain YPT6 (second series), stronger effect = lower value 0.99 | S. cerevisiae deletion strains, locus YLR262C, strain YPT6, stronger effect = lower value 1 | S. cerevisiae deletion strains, locus YLR268W, strain sec22, stronger effect = lower value 1 | S. cerevisiae deletion strains, locus YLR320W, strain mms22, stronger effect = lower value 0.999 | S. cerevisiae deletion strains, locus YLR330W, strain CHS5, stronger effect = lower value 1.01 | S. cerevisiae deletion strains, locus YLR342W, strain FKS1 (second series), stronger effect = lower value 1.07 | S. cerevisiae deletion strains, locus YLR342W, strain FKS1, stronger effect = lower value 0.979 | S. cerevisiae deletion strains, locus YLR357W, strain rsc2, stronger effect = lower value 0.991 | S. cerevisiae deletion strains, locus YLR370C, strain arc18, stronger effect = lower value 0.992 | S. cerevisiae deletion strains, locus YLR371W, strain rom2, stronger effect = lower value 1.01 | S. cerevisiae deletion strains, locus YLR384C, strain iki3, stronger effect = lower value 0.979 | S. cerevisiae deletion strains, locus YLR418C, strain cdc73, stronger effect = lower value 1.02 | S. cerevisiae deletion strains, locus YML016C, strain PPZ1, stronger effect = lower value 0.998 | S. cerevisiae deletion strains, locus YML032C, strain rad52, stronger effect = lower value 0.995 | S. cerevisiae deletion strains, locus YML120C, strain ndi1, stronger effect = lower value 0.985 | S. cerevisiae deletion strains, locus YML124C, strain tub3, stronger effect = lower value 1.01 | S. cerevisiae deletion strains, locus YMR058W, strain fet3, stronger effect = lower value 0.989 | S. cerevisiae deletion strains, locus YMR078C, strain ctf18, stronger effect = lower value 1.01 | S. cerevisiae deletion strains, locus YMR125W, strain sto1, stronger effect = lower value 0.959 | S. cerevisiae deletion strains, locus YMR129W, stronger effect = lower value 0.995 | S. cerevisiae deletion strains, locus YMR205C, strain PFK2, stronger effect = lower value 0.969 | S. cerevisiae deletion strains, locus YMR223W, strain ubp8, stronger effect = lower value 1.03 | S. cerevisiae deletion strains, locus YMR231W, strain pep5, stronger effect = lower value 0.976 | S. cerevisiae deletion strains, locus YMR307W, strain GAS1, stronger effect = lower value 0.996 | S. cerevisiae deletion strains, locus YNL067W, strain RPL9B, stronger effect = lower value 0.987 | S. cerevisiae deletion strains, locus YNL071W, strain lat1, stronger effect = lower value 0.984 | S. cerevisiae deletion strains, locus YNL209W, strain ssb2, stronger effect = lower value 0.979 | S. cerevisiae deletion strains, locus YNL233W, strain BNI4, stronger effect = lower value 0.984 | S. cerevisiae deletion strains, locus YNL248C, strain rpa49, stronger effect = lower value 1.01 | S. cerevisiae deletion strains, locus YNL250W, strain rad50, stronger effect = lower value 1.04 | S. cerevisiae deletion strains, locus YNL271C, strain bni1, stronger effect = lower value 1.01 | S. cerevisiae deletion strains, locus YNL298W, strain CLA4, stronger effect = lower value 1.01 | S. cerevisiae deletion strains, locus YNL307C, strain MCK1, stronger effect = lower value 1.02 | S. cerevisiae deletion strains, locus YNL322C, strain KRE1 (second series), stronger effect = lower value 0.989 | S. cerevisiae deletion strains, locus YNR049C, strain mso1, stronger effect = lower value 0.975 | S. cerevisiae deletion strains, locus YNR052C, strain pop2, stronger effect = lower value 1.01 | S. cerevisiae deletion strains, locus YOL006C, strain TOP1, stronger effect = lower value 0.961 | S. cerevisiae deletion strains, locus YOL012C, strain htz1 1.01 | S. cerevisiae deletion strains, locus YOL147C, strain pex11, stronger effect = lower value 1.01 | S. cerevisiae deletion strains, locus YOR001W, strain rrp6, stronger effect = lower value 1.01 | S. cerevisiae deletion strains, locus YOR061W, strain CKA2, stronger effect = lower value 1.01 | S. cerevisiae deletion strains, locus YOR069W, strain VPS5, stronger effect = lower value 1 | S. cerevisiae deletion strains, locus YOR070C, strain gyp1, stronger effect = lower value 0.986 | S. cerevisiae deletion strains, locus YOR080W, strain dia2, stronger effect = lower value 0.987 | S. cerevisiae deletion strains, locus YOR083W, strain WHI5, stronger effect = lower value 1.05 | S. cerevisiae deletion strains, locus YOR106W, strain vam3, stronger effect = lower value 1.01 | S. cerevisiae deletion strains, locus YOR136W, strain idh2, stronger effect = lower value 1 | S. cerevisiae deletion strains, locus YOR144C, strain elg1, stronger effect = lower value 1 | S. cerevisiae deletion strains, locus YOR184W, strain ser1, stronger effect = lower value 1.03 | S. cerevisiae deletion strains, locus YOR265W, strain rbl2, stronger effect = lower value 0.997 | S. cerevisiae deletion strains, locus YOR270C, strain vph1, stronger effect = lower value 0.973 | S. cerevisiae deletion strains, locus YOR290C, strain snf2, stronger effect = lower value 0.919 | S. cerevisiae deletion strains, locus YOR316C, strain cot1, stronger effect = lower value 1.01 | S. cerevisiae deletion strains, locus YPL051W, strain arl3, stronger effect = lower value 1.01 | S. cerevisiae deletion strains, locus YPL055C, strain LGE1, stronger effect = lower value 0.93 | S. cerevisiae deletion strains, locus YPL078C, strain atp4, stronger effect = lower value 1.01 | S. cerevisiae deletion strains, locus YPL106C, strain sse1, stronger effect = lower value 0.978 | S. cerevisiae deletion strains, locus YPL240C, strain hsp82, stronger effect = lower value 0.994 | S. cerevisiae deletion strains, locus YPR119W, strain clb2, stronger effect = lower value 1.01 | S. cerevisiae deletion strains, locus YPR141C, strain kar3, stronger effect = lower value 1 | S. cerevisiae deletion strains, locus YPR163C, strain tif3, stronger effect = lower value 1.02 | S. cerevisiae deletion strains, locus YPR167C, strain met16, stronger effect = lower value 1.01 | S. cerevisiae deletion strains, strain wtn01, stronger effect = lower value 1.01 | S. cerevisiae strains, strain wild type, stronger effect = lower value 1.01
